The nature of test [1]: A CellTox Green Cytotoxicity Assay to monitor cytotoxicity in HEK293 cells - 40 hour (AID 1224871). Further: nearly all actives have a fitted effect of over 45% in size. Further: potency means the concentration at half of the fitted maximal effect. The method, boiled down: (§1)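 Fluorescence intensity, read at 0, 8, 16, 24, 32 and 40 h of compound treatment, reflected dye binding to DNA of dead HEK293 cells; compounds (23 nL, DMSO) were added 5 h after plating cells with reagent.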
Test [2] can be described thus: qHTS RealTime-Glo MT Cell Viability Assay in HEK293 cells - 16 hour (AID 1224872). Further: nearly all actives have a fitted effect of over 50% in size. Further: potency means the concentration at half of the fitted maximal effect. On activity change, negative = cytotoxicity: top concentration of the series differs between compounds. The method, boiled down:
(§2)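 Assay medium contained NanoLuc luciferase plus cell-permeant prosubstrate, added with HEK293 cells at 600 cells/well. After 5 h at 37 C/5% CO2 compounds were added; plates stayed at 37 C for 40 h with serial luminescence reads.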

Test [3] is described as follows: qHTS RealTime-Glo MT Cell Viability Assay in HepG2 cells - 8 hour (AID 1224873). Further: nearly all actives have a fitted effect of over 55% in size. Further: potency means the concentration at half of the fitted maximal effect. In outline: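 Real-time viability: cells seeded at 600 per well together with NanoLuc and cell-permeant prosubstrate, compounds added after 5 h incubation. Luminescence tracked at 0, 8, 16, 24, 32 and 40 h of exposure.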
A short description of test [4]: qHTS RealTime-Glo MT Cell Viability Assay in HEK293 cells - 40 hour (AID 1224874). Further: nearly all actives have a fitted effect of over 50% in size. Further: potency means the concentration at half of the fitted maximal effect. The following applies: RealTime-Glo luminescence; max response: stronger effect = lower value. The method, boiled down:
(§3)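 Viable HEK293 cells reduce a cell-permeant prosubstrate; the product diffuses out and is consumed by NanoLuc in the medium to give light. Compounds went in after a 5 h incubation and plates were read over the treatment course.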

Test [5] is described as follows: A CellTox Green Cytotoxicity Assay to monitor cytotoxicity in HEK293 cells - 24 hour (AID 1224875). Further: series mostly up to about 77 µM; nearly all actives have a fitted effect of over 45% in size. In outline: as §1
Test [6] is described as follows: qHTS RealTime-Glo MT Cell Viability Assay in HepG2 cells - 32 hour (AID 1224877). Further: nearly all actives have a fitted effect of over 55% in size. Further: potency means the concentration at half of the fitted maximal effect. In outline: (§4)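 qHTS, HepG2, 600 cells/well, RealTime-Glo (NanoLuc + prosubstrate) added with cells; 5 h preincubation; DMSO compound addition; 37 C; luminescence at 0/8/16/24/32/40 h.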
For orientation: In qHTS, concentration-response curves come from the screen itself.

A short description of test [7]: A CellTox Green Cytotoxicity Assay to monitor cytotoxicity in HepG2 cells - 24 hour (AID 1224878). Further: nearly all actives have a fitted effect of over 45% in size. The method, boiled down: (§5)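 Using 1536-well format, dye-containing HepG2 suspension was seeded, allowed 5 h at 37 C/5% CO2, dosed by pintool with compounds, positive and negative controls, and imaged for fluorescence across 40 h.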
Test [8] in a line: A CellTox Green Cytotoxicity Assay to monitor cytotoxicity in HepG2 cells - 40 hour (AID 1224879). Further: nearly all actives have a fitted effect of over 40% in size. In outline: as §5
The nature of test [9]: qHTS RealTime-Glo MT Cell Viability Assay in HEK293 cells - 0 hour (AID 1224880). Further: top concentration of the series differs between compounds; nearly all actives have a fitted effect of over 45% in size. The method, boiled down:
as §3

Test [10] is described as follows: A CellTox Green Cytotoxicity Assay to monitor cytotoxicity in HEK293 cells - 32 hour (AID 1224881). Further: nearly all actives have a fitted effect of over 40% in size. Further: potency means the concentration at half of the fitted maximal effect. In outline: as §1
A short description of test [11]: A CellTox Green Cytotoxicity Assay to monitor cytotoxicity in HepG2 cells - 0 hour (AID 1224882). Further: nearly all actives have a fitted effect of over 35% in size. The method, boiled down:
as §5

A short description of test [12]: A CellTox Green Cytotoxicity Assay to monitor cytotoxicity in HepG2 cells - 32 hour (AID 1224883). Further: nearly all actives have a fitted effect of over 50% in size. Further: potency means the concentration at half of the fitted maximal effect. The method, boiled down:
as §5

A short description of test [13]: A CellTox Green Cytotoxicity Assay to monitor cytotoxicity in HEK293 cells - 8 hour (AID 1224884). Further: nearly all actives have a fitted effect of over 35% in size. Further: potency means the concentration at half of the fitted maximal effect. The method, boiled down: as §1
Test [14] is described as follows: qHTS RealTime-Glo MT Cell Viability Assay in HepG2 cells - 16 hour (AID 1224885). Further: nearly all actives have a fitted effect of over 50% in size. Further: potency means the concentration at half of the fitted maximal effect. In outline:
as §4

Test [15] can be described thus: qHTS RealTime-Glo MT Cell Viability Assay in HEK293 cells - 24 hour (AID 1224886). Further: nearly all actives have a fitted effect of over 50% in size. Further: potency means the concentration at half of the fitted maximal effect. On activity change, negative = cytotoxicity: top concentration of the series differs between compounds. The method, boiled down:
as §2

Test [16] can be described thus: qHTS RealTime-Glo MT Cell Viability Assay in HEK293 cells - 8 hour (AID 1224887). Further: nearly all actives have a fitted effect of over 50% in size. Further: potency means the concentration at half of the fitted maximal effect. On activity change, negative = cytotoxicity: top concentration of the series differs between compounds. In outline: as §3
Test [17] in a line: A CellTox Green Cytotoxicity Assay to monitor cytotoxicity in HEK293 cells - 16 hour (AID 1224888). Further: nearly all actives have a fitted effect of over 35% in size. Further: potency means the concentration at half of the fitted maximal effect. In outline:
as §1

Test [18] can be described thus: qHTS RealTime-Glo MT Cell Viability Assay in HepG2 cells - 0 hour (AID 1224889). Further: nearly all actives have a fitted effect of over 50% in size. The method, boiled down: as §4
Test [19] can be described thus: A CellTox Green Cytotoxicity Assay to monitor cytotoxicity in HepG2 cells - 8 hour (AID 1224890). Further: nearly all actives have a fitted effect of over 45% in size. Further: potency means the concentration at half of the fitted maximal effect. The method, boiled down: as §5
Test [20] in a line: A CellTox Green Cytotoxicity Assay to monitor cytotoxicity in HepG2 cells - 16 hour (AID 1224876). Further: nearly all actives have a fitted effect of over 45% in size. The method, boiled down: as §5

The record followed here is PubChem BioAssay (Tox21).

Several values for one entry are separate records, joined by “and”; a condition that tells them apart may be missing. Identical values can stand only once. Results filed as inconclusive are left out. A structure can be active in one record and inactive in another. Activity calls are given as the source filed them. The call rests on the fitted dose curve; in most records, active means well fitted curve in the direction sought with a large enough effect in the repeat runs; inconclusive means weak or mixed curves; inactive means no such curve, though single readings can be large; an effect the other way counts as inactive or inconclusive.
On the % scale 0 is the no-effect control and ±100 the full control effect.

Consider `C[C@H]1NCc2cc(-c3ccc4c(=O)c(C(=O)O)cn(C5CC5)c4c3OC(F)F)ccc21`, for which the cytotoxicity increase was -4.15% [at 15.8 µM] (inactive) in test [1]; 1.86% [at 15.8 µM] (inactive) in test [8]; -2.38% [at 15.8 µM] (inactive) in test [10]; -4.67% [at 15.8 µM] (inactive) in test [12]; -4.13% [at 15.8 µM] (inactive) in test [13]; 1.89% [at 15.8 µM] (inactive) in [19]. Besides, the activity change, negative = cytotoxicity in [2] was -1.72% [at 15.8 µM] (inactive); in [9], -10.2% [at 15.8 µM] (inactive); in [15], -3.25% [at 15.8 µM] (inactive); in test [16], -3.93% [at 15.8 µM] (inactive); in test [18] it was -7.36% [at 15.8 µM] (inactive). Also, the viability change, negative = cytotoxic in [3] was -17% [at 15.8 µM] (inactive). The max response in test [4] was -6.6% (inactive). Besides, the activity change in test [5] was -2.55% [at 15.8 µM, stronger effect = higher value] (inactive); in test [17] it was -0.109% [at 15.8 µM, stronger effect = higher value] (inactive). For the same compound, the activity change, negative = cytotoxic in [6] is -0.83% [at 15.8 µM] (inactive); in test [14] it was -14.5% [at 15.8 µM] (inactive). The cytotoxicity in test [7] is 1.74% [at 15.8 µM] (inactive); in test [11], -0.836% [at 15.8 µM] (inactive).

As for `CC(C)CCCCCOC(=O)CCS`, the Potency entry in [1], in [2], in [3], in test [5], in [20] and in [6] was “inactive” throughout. Moreover, the Potency result in [7], in test [8], in test [9], in test [10], in [11] and in test [12] was “inactive” each time. The Potency result in [13], in test [14], in test [15], in [16], in [17] and in test [18] was “inactive” each time. For the same compound, the Potency entry in test [19] was “inactive”. Further, in test [4], the max response is 0.648% (inactive).

Regarding `CC(C)OC(=O)C(O)(CC(=O)O)CC(=O)O`, the Potency entry in test [1], in [2], in [3], in test [5], in test [6] and in test [7] was “inactive” each time. Moreover, the Potency result in test [8], in [9], in test [10], in [11], in [12] and in test [13] was “inactive” throughout. Further, the Potency result in test [14], in test [15], in test [16], in [17], in test [18] and in [19] was “inactive” each time. Moreover, the max response in test [4] is 1.68% (inactive).

As to `O=C(O)[C@H](O)[C@@H](O)[C@H](O[C@@H]1O[C@H](CO)[C@H](O)[C@H](O)[C@H]1O)[C@H](O)CO`, the Potency result in test [1], in test [2], in [3], in [5], in test [20] and in test [6] was “inactive” each time. In addition, the Potency entry in test [7], in [8], in test [9], in test [11], in test [12] and in test [13] was “inactive” throughout. In addition, the Potency entry in [14], in [15], in [16], in test [17], in [18] and in test [19] was “inactive” in each case. In addition, the max response in [4] was 11.3% (inactive).

In the case of `CC(=O)CC(=O)Nc1ccc(S(=O)(=O)O)cc1`, the Potency entry in [1], in [2], in test [3], in test [5], in [6] and in test [7] was “inactive” each time. Besides, the Potency result in test [8], in [9], in test [10], in test [11], in test [12] and in test [13] was “inactive” in each case. Further, the Potency entry in [14], in test [15], in [16], in [17], in test [18] and in test [19] was “inactive” each time. In addition, the max response in test [4] was 0.915% (inactive).

In the case of `COc1cccc2c1C(=O)c1c(O)c3c(c(O)c1C2=O)C[C@@](O)(C(C)=O)C[C@@H]3O[C@H]1C[C@H](N)[C@H](O)[C@H](C)O1`, the Potency in [1] was 43.9 µM (active) and inactive; in test [2], 6.2 µM (active) and 151 nM (active); in test [3], 49.3 µM (active); in test [4] it was 62 nM (active) and 3 nM (active); in test [6], 22 µM (active); in test [10], 43.9 µM (active) and inactive. The Potency entry is “inactive and 30.1 nM (active)” in test [12]; 39.1 µM (active) in test [13]; 43.9 µM (active) and 23.9 µM (active) in test [14]; 110 nM (active) and 4.8 nM (active) in [15]; 15.6 µM (active) and 21.3 µM (active) in test [16]; 39.1 µM (active) in test [17]. For the same compound, in test [19], the Potency was 55.3 µM (active). In addition, the Potency result in test [7], in test [8], in test [9], in [11] and in [18] was “inactive” each time.
